KB-V1 cytotox: qHTS assay for MDR1-selective chemotherapeutics: Primary screen using the drug-selected MDR subline cells KB-V1; AID 1347076, 2019; Potency, µM (titrated, usually from 46.1 µM), usual class: cytotoxic; actives 3.4% (n = 400,000); KB-V1 MDR cells viability, CellTiter-Glo, 72 h; further: nearly all actives have a fitted effect of over 60% in size
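Cells of the MDR subline KB-V1 are plated, dosed with compound at multiple concentrations, and incubated 72 h at 37 degrees C; CellTiter-Glo is then added and luminescence read after 10 min.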
S2 tox: Viability Counterscreen for Primary qHTS for Inhibitors of ATXN expression; S2 cells (HEK-293 line with an ATXN2-luciferase reporter) viability, CellTiter-Fluor protease fluorescence, 24 h; Potency, µM (doses to about 56.7 µM), usual class: cytotoxic; AID 651635, 2014; actives 0.49% (n = 400,000); further: nearly all actives have a fitted effect of over 40% in size
KB-3-1 cytotox: qHTS assay for MDR1-selective chemotherapeutics: Primary screen using the parental adenocarcinoma cell KB-3-1; KB-3-1 viability, CellTiter-Glo ATP luminescence, 72 h; Potency, µM (highest dose often 46.1 µM), actives largely listed as cytotoxic; actives 1.4% (n = 400,000); further: nearly all actives have a fitted effect of over 60% in size
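Parental KB-3-1 adenocarcinoma cells in phenol-red-free DMEM with 10% FBS were pin-treated with compounds at several concentrations, incubated 72 h at 37 °C, and viability read by CellTiter-Glo luminescence; concentration-effect curves were fitted after normalization.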
ATXN2 expr inh: Primary qHTS for Inhibitors of ATXN expression. HEK-293 ATXN2-luciferase reporter, luminescence, 24 h. actives 0.72% (n = 360,000). AID 1745845, 2022. Potency, µM (series often up to 57 µM), hits mostly inhibitors; further: nearly all actives have a fitted effect of over 55% in size
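qHTS (up to 57 uM final) was run with 24 h compound exposure of reporter cells at 37 °C. Each well was multiplexed: SteadyGlo luminescence measured ATXN2-luciferase expression after a fluorogenic Gly-Phe-AFC viability readout (25 uM final).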
TGFb inhibitor: qHTS for Inhibitors of TGF-b. HepG2 CAGA-GFP TGF-b/SMAD3 reporter, GFP fluorescence, 18 h; TGF-beta stimulated, 500 pg/mL final. Potency, µM (titrated, usually from 46.1 µM), hits mostly inhibitors. actives 1.2% (n = 410,000). AID 588855, 2011; further: nearly all actives have a fitted effect of over 65% in size
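Inhibition was scored as loss of TGF-beta-induced (500 pg/mL final, 18 hours, 37 degrees C) GFP in HEPG2 cells carrying a CAGA-GFP reporter, in DMEM with 1% FBS. Well GFP was summed per cell; Activity was normalised to unstimulated and stimulated DMSO wells, then concentration-response fitting.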
HepG2 tox: qHTS for Inhibitors of TGF-b: Cytotox Counterscreen; HepG2 CAGA-GFP viability, ATP luminescence, 18 h; AID 588856, 2011; Potency, µM (highest dose often 46.1 µM), usual class: cytotoxic; actives 0.76% (n = 410,000)
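HepG2 CAGA-GFP cells (1000/well, DMEM with 1% FBS) received compound, then TGF-beta at 500 pg/mL final, and were incubated 18 hours at 37 degrees C. Viability was read by CellTiter-Glo luminescence. Media-only wells were set as complete cell-killing and DMSO as no toxicity.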
Large screens that a line does not name were inactive. Most compounds without a hit are left out; they make up all but 5.9% or so of the library. The call rests on the fitted dose curve; in most records, active means well fitted curve in the direction sought with a large enough effect; inconclusive means small, poorly fitted or top-dose-only effect, or another doubt; inactive means no such curve, though single readings can be large; an effect the other way counts as inactive or inconclusive.

COc1cc(NC(=O)C23CC4CC(C2)CC(n2cnc([N+](=O)[O-])n2)(C4)C3)cc(OC)c1	KB-V1 cytotox 21µM, KB-3-1 cytotox inconclusive
COc1ccc(-c2[nH]ncc2C(=O)NCc2ccccc2OC)cc1	none (no result: KB-V1 cytotox, S2 tox, KB-3-1 cytotox, ATXN2 expr inh, TGFb inhibitor)
COc1ccc(C(CC(=O)Nc2cc(Cl)c(OC)cc2OC)N2Cc3ccccc3C2=O)cc1 (stereo not drawn)	none (no result: KB-V1 cytotox, S2 tox, KB-3-1 cytotox, ATXN2 expr inh)
Cc1ccc(OCC(=O)NNc2c3ccccc3nc3ccccc23)cc1	KB-V1 cytotox 18µM, S2 tox inconclusive, ATXN2 expr inh inconclusive
O=C(CN1CCN(CC(=O)Nc2ccccc2F)CC1)Nc1cccc(F)c1	S2 tox inconclusive
Cc1ccccc1C(=O)NCC(=O)N1CCN(C/C=C/c2ccccc2)CC1	none
COc1ccc(CCN2C(=S)NC3CC2(C)Oc2ccc([N+](=O)[O-])cc23)cc1OC (stereo not drawn)	KB-V1 cytotox 6.5µM
O=C(c1ccncc1)N1N=C(c2ccc(Br)cc2)CC1c1ccccc1O (stereo not drawn)	KB-V1 cytotox 20.6µM, ATXN2 expr inh inconclusive, TGFb inhibitor inconclusive
CCCCCCSc1ccc(-c2nc3ccc(C)cn3c2NCCCC)cc1OC	KB-V1 cytotox 21µM, S2 tox 28µM, KB-3-1 cytotox inconclusive (no result: TGFb inhibitor, HepG2 tox)
Cc1ccc(-c2nc3c(C)cccn3c2Nc2ccccc2C)s1	S2 tox inconclusive, TGFb inhibitor inconclusive
Oc1ccc(OCc2ccccc2)cc1	S2 tox inconclusive (no result: KB-V1 cytotox, KB-3-1 cytotox, TGFb inhibitor, HepG2 tox)
